# Source: PubChem
# MCF10A rerep = induces DNA re-replication in MCF 10a normal breast cells. MCF 10A DNA re-replication, Hoechst nuclear intensity, 48 h. Potency, µM (series often up to 46.1 µM), inactives show at the highest dose activity, positive = re-replication, hits mostly activators. actives 2.9% (n = 350,000). AID 624296; note: potency is the fitted concentration of half-maximal effect; % of control where 0% means no effect; nearly all actives have a fitted effect of over 50% in size
# ATXN2 expr inh = reduces ATXN2 reporter expression in HEK-293 cells; Potency, µM (top dose mostly 57 µM), without a hit: top-dose activity change, negative = inhibition, most hits filed as inhibitors; AID 1745845; HEK-293 ATXN2-luciferase reporter, luminescence, 24 h; actives 0.72% (n = 360,000); note: potency is the fitted concentration of half-maximal effect; % is set by controls: 0 for no effect and ±100 for the full control effect; nearly all actives have a fitted effect of over 55% in size
#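 qHTS (up to 57 uM final) was run with 24 h compound exposure of reporter cells at 37 °C. Each well was multiplexed: SteadyGlo luminescence measured ATXN2-luciferase expression after a fluorogenic Gly-Phe-AFC viability readout (25 uM final).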
# SW480 rereplic = DNA re-replication induction in SW480 cells; actives 1.8% (n = 340,000); AID 624297; Potency, µM (titrated, usually from 46.1 µM), without a hit: at the top dose re-replication activation, hits mostly activators; SW480 DNA re-replication, Hoechst DNA content imaging, 48 h; note: potency is the fitted concentration of half-maximal effect; % of control where 0% means no effect; nearly all actives have a fitted effect of over 55% in size
#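 Compounds, transferred as 23 nL by pin tool, were incubated with cells for 48 hr; DNA content per nucleus was then quantified by Hoechst staining and fluorescence plate imaging.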
# S2 tox = cell viability loss in ATXN counter-screen. S2 cells (HEK-293 line with an ATXN2-luciferase reporter) viability, CellTiter-Fluor protease fluorescence, 24 h. Potency, µM (titrated, usually from 56.7 µM), actives largely listed as cytotoxic. actives 0.49% (n = 400,000); note: potency is the fitted concentration of half-maximal effect; nearly all actives have a fitted effect of over 40% in size
# PINK1 expr mod = PINK1 expression modulation | PINK1 immunofluorescence, high-content cytometry, 24 h | Potency, µM (highest dose often 76.6 µM), for inactives: at the highest dose activation (PINK1 increase), most hits filed as activators | actives 0.2% (n = 410,000) | AID 624263; active = well fitted activation curve with a large enough effect; inconclusive = small, poorly fitted or top-dose-only effect; cell line not stated here; note: potency is the fitted concentration of half-maximal effect; % of control where 0% means no effect; nearly all actives have a fitted effect of over 65% in size
#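 A stable cell line was treated with compounds at 5 concentrations for 24 hours, with CCCP as control. PINK1 levels and mitochondrial localization were measured by immunofluorescence with mitochondrial, cell and nuclear markers after fixation, read by laser-scanning cytometry.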
# IL-1B inflam inh = inflammasome signaling inhibition, IL-1 beta readout | THP-1 LPS/ATP IL-1B secretion, AlphaLISA, 16 h; stronger effect = lower value | AID 743279 | activity change, % at 57.5 µM | actives 4.7% (n = 360,000); in the data active = activity change below about -50%; inconclusive = mostly about -30% to -49%; note: % is set by controls: 0 for no effect and ±100 for the full control effect
#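 Secreted IL-1B measured by AlphaLISA bead assay after 16 h compound exposure of THP-1 cells; compounds (final up to 57.5 uM) added 1 h before LPS (250 ng/mL) and ATP (1.25 mM) stimulation; lower signal means less secretion.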
# * marks the source's active call; other numbers are inactive results; i = inactive; ? = inconclusive; · = not tested or not shown; [ ] = dose if it differs, or a comment. In the library only some 7.1% were active in any assay of this set; here they are far more common. Unless noted, calls come from the whole dose curve; as a rule, active = well fitted curve in the direction sought with a large enough effect; inconclusive = small, poorly fitted or top-dose-only effect, or another doubt; inactive = no such curve, though single readings can be large; an effect the other way counts as inactive or inconclusive.
SMILES,MCF10A rerep,ATXN2 expr inh,SW480 rereplic,S2 tox,PINK1 expr mod,IL-1B inflam inh
CCOC(=O)c1c(NC(=O)c2ccccc2C(=O)O)sc2c1CCCC2,14.3%,-5.3%,-3.6%,?,-1.4%,-9.3
CC1(C(=O)NCc2cccc(Cl)c2)Cc2c(-c3ccc4c(c3)OCO4)ccnc2O1 (stereo unspecified),·,-22.4%,·,i,3.6%,36.1
N#Cc1nc(-c2ccco2)oc1N1CCCC1,2.3%,-13.7%,6.2%,i,-1.1%,2.9
COc1ccc2c(c1)CCc1cnc(-n3ncc(C(=O)N(C)CC4CCCN(C)C4)c3C)nc1-2 (stereo unspecified),·,·,·,i,-0.8%,·
Cc1cc(C)cc(C(=O)NCC(c2ccc(N(C)C)cc2)N2CCCC2)c1 (stereo unspecified),·,·,·,·,-0.6%,·
Cc1nc2cc(Cl)c(Cl)cc2n1-c1ccccn1,-9.2%,-7.4%,0.5%,i,0.4%,17.0
Cc1ccc(-n2nc3c(N4CCC(C(=O)NCCC(C)C)CC4)nnc(C)c3c2C)cc1,·,-5.4%,·,i,0.1%,·
O=C(CC12CC3CC(CC(C3)C1)C2)Nc1cccc2nc(NCCNCCO)ccc12,·,-3.9%,·,·,·,·
O=C(NC1CCCCC1)C(c1ccc2ncccc2c1)N(Cc1ccccc1)C(=O)c1cccs1 (stereo unspecified),?,-14.9%,?,?,·,-68.6*
CN(C)CCNc1nc2sc3c(c2c(=O)n1-c1ccc(F)cc1)CCCCC3,?,-1.3%,2.6%,i,4.1%,-53.8*
Cn1ncc(Cl)c(Oc2ccc(Cl)cc2)c1=O,3.4%,4.1%,65.3%,i,1.7%,-90.1*
O=C(N/N=C/C(Br)=C/c1ccccc1)c1cccs1,?,94.5%,?,i,6.3%,?
CCNc1nc(SCC(=O)Nc2ccc(Cl)c(Cl)c2)nc(N2CCOCC2)n1,?,-34.8%,4.5%,?,3.1%,-58.6*
Cc1ccc(C)c(NC(=S)NNc2ccc(F)cc2F)c1,?,-3.4%,11.2%,i,4.1%,-100.3*
Cc1cccc(C(=O)N/N=C/c2cc(Br)c(Br)o2)c1,?,6.8%,-694.7%,?,8.0%,-55.4*
S=c1[nH]c2ccccc2n1CCc1ccncc1,3.8%,10.5%,-1.1%,i,5.5%,-61.3*
Cc1cc(C)cc(-n2c(C)cc(C(=S)N3CCOCC3)c2C)c1,0.1%,-13.5%,2.2%,i,0.2%,-54.1*
S=c1c2c(nc3nc[nH]n13)CCC2,1.2%,·,?,6.31µM*,0.6%,8.1
Cn1cc([N+](=O)[O-])c(C(=O)Nc2ccc(C(=O)N3CCCCC3)cc2)n1,20.6µM*,15.2%,14.6µM*,i,-3.4%,·
COC(=O)COc1ccc2occ(C(C)=O)c2c1,8.2µM*,1.6%,16.4µM*,i,-3.7%[38.3 µM],16.2
COCCNc1oc(/C=C/c2cccc(OC)c2)nc1S(=O)(=O)c1ccccc1,·,·,·,i,2.7%,-29.0
CCCOc1ccc(C(=O)Nc2ccc(NC(=O)c3cccs3)cc2)cc1,-18.6%,-16.6%,-18.8%,i,3.5%,-15.0
CCCCn1nnnc1C(c1cc2ccccc2o1)N1CCN(CCN(C)C)CC1 (stereo unspecified),·,2.6%,·,?,-0.6%,-4.7
COc1ccc(-c2coc3c(C(=O)NCc4cccs4)cccc23)c(C)c1,·,0.0%,·,i,1.8%,-52.6*
O=C(C[n+]1ccccc1Br)c1ccc(I)cc1,·,·,·,·,-0.5%,·
SMILES,MCF10A rerep,ATXN2 expr inh,SW480 rereplic,S2 tox,PINK1 expr mod,IL-1B inflam inh
O=C(COc1ccccc1F)Nc1ccccc1OCc1cc(=O)n2ccccc2n1,·,·,·,·,-3.2%,·
CCN1C(=O)[C@H]2[C@@H](c3ccc(-c4cccc(Cl)c4)c(OC)c3)N[C@@](CC(C)C)(C(=O)OC)[C@H]2C1=O,5.8µM*,-13.5%,?,i,2.6%,-61.5*
COc1ccc(Nc2oc(COc3ccccc3OC)nc2C#N)cc1,?,10µM*,-8.5%,i,2.6%,-5.7
O=C(O)CCCc1ccc2ccc3cccc4ccc1c2c34,16.4µM*,-2.5%,4.5%,i,3.7%,9.6
CCN1CCN(CCOc2cccc(Cl)c2Cl)CC1,?,·,?,i,-3.0%,2.0
CCOC(=O)c1c(C)[nH]c(CCC(=O)NCc2ccc(OC)c(OC)c2)c1C,·,·,·,·,2.2%,·
Cc1ccc(NC(=O)c2ccccc2NS(=O)(=O)c2ccc(Cl)s2)cc1S(=O)(=O)N1CCOCC1,7.31µM*,?,1.9%,?,39.8µM*,?
COCCNS(=O)(=O)c1ccc2c3c(cccc13)C(=O)N2C,-4.3%,-20.2%,2.4%,·,3.5%,-8.6
O=C(N/N=C/c1ccc(-c2cccc([N+](=O)[O-])c2)o1)c1ccccc1O,?,?,?,i,0.7%,-2.3
Cc1ccc(CCNC(=O)CCSCc2ccccc2F)cc1,·,·,·,·,-0.1%,·
Cc1ccc(OCCCCCCN2CCNCC2)c(Br)c1,?,10.8%,?,?,-2.3%,-89.0*
CCOC(=O)C1=C(C)N2C(=C(C#N)[C@@H]1c1ccc(C(=O)OC)cc1)SC[C@@]2(O)C(C)(C)C,20.6µM*,2.5%,?,i,2.3%,54.1
CC1CCCC(C)N1c1ccc(S(=O)(=O)N2CCOCC2)cc1Cl (stereo unspecified),8.2µM*,-13.7%,?,i,9.7%,34.4
O=C(CNC(=O)c1ccc2c(c1)OCO2)N/N=C(Br)/C=C/c1ccccc1,9.2µM*,?,?,?,-2.3%,-61.2*
Cc1ccccc1-c1cccc(CN2CCc3nnc(C(C)NC(=O)c4cccnc4)n3CC2)c1 (stereo unspecified),·,·,·,i,1.8%,·
COc1ccc(/C=C/C(=O)NC(=S)Nc2ccccc2)cc1OC,17.2%,-27.5%,18.4µM*,i,12.3%,22.9
